Test results from the supplement of paper PMC12669032.
A number with no mark means an inactive call.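 The calls were made as follows: active = AUC reduced over 20% with Padj below 0.05 in at least 2 of 3 replicates; inactive = otherwise.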

Columns and labels:
Experiment in all cases: growth AUC relative to DMSO control (median of replicates) (fraction); higher = more growth (less inhibition), active = hit call of the paper
Settings in all cases: 20 µM; 24 h
Akkermansia muciniphila = system: Akkermansia muciniphila
In short: (§1)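 Gut bacteria were grown singly in mGAM at 37 °C without oxygen, from OD600 0.05, alongside 20 µM compound in 1% DMSO, and OD600 was read each hour for 24 h. Area under the growth curve was normalised to the median of solvent-only wells per plate, or to row and column medians on the industrial chemical plate. The minimum OD was set to 0 beforehand, and the reported value is the median of three biological replicates grown on separate days.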

Bacteroides caccae = system: Bacteroides caccae
In short: as §1

Bacteroides clarus = system: Bacteroides clarus
In short: as §1

Bacteroides dorei = system: Bacteroides dorei
In short: as §1

Bacteroides stercoris = system: Bacteroides stercoris
In short: as §1

[1] = system: Bacteroides thetaiotaomicron
In short: as §1

Bacteroides uniformis = system: Bacteroides uniformis
In short: as §1

[2] = system: Bifidobacterium longum subsp. longum
In short: as §1

Clostridium difficile = system: Clostridium difficile
In short: as §1

Collinsella aerofaciens = system: Collinsella aerofaciens
In short: as §1

Coprococcus comes = system: Coprococcus comes
In short: as §1

Escherichia coli ED1a = system: Escherichia coli ED1a
In short: as §1

Escherichia coli IAI1 = system: Escherichia coli IAI1
In short: as §1

Eubacterium rectale = system: Eubacterium rectale
In short: as §1

[3] = system: Fusobacterium nucleatum subsp. animalis
In short: as §1

Lactobacillus gasseri = system: Lactobacillus gasseri
In short: as §1

Lactobacillus paracasei = system: Lactobacillus paracasei
In short: as §1

Odoribacter splanchnicus = system: Odoribacter splanchnicus
In short: as §1

[4] = system: Parabacteroides distasonis
In short: as §1

Parabacteroides merdae = system: Parabacteroides merdae
In short: as §1

SMILES	growth AUC (Akkermansia muciniphila)	growth AUC (Bacteroides caccae)	growth AUC (Bacteroides clarus)	growth AUC (Bacteroides dorei)	growth AUC (Bacteroides stercoris)	growth AUC [1]	growth AUC (Bacteroides uniformis)	growth AUC [2]	growth AUC (Clostridium difficile)	growth AUC (Collinsella aerofaciens)	growth AUC (Coprococcus comes)	growth AUC (Escherichia coli ED1a)	growth AUC (Escherichia coli IAI1)	growth AUC (Eubacterium rectale)	growth AUC [3]	growth AUC (Lactobacillus gasseri)	growth AUC (Lactobacillus paracasei)	growth AUC (Odoribacter splanchnicus)	growth AUC [4]	growth AUC (Parabacteroides merdae)
COC1CCC2(CC1)NC(=O)C(c1cc(C)ccc1C)=C2O (stereo not given)	0.863	0.974	1.05	1.02	1.12	1.01	1.01	1.09	1.02	1.05	1.02	1.03	1.02	1.13	1.13	0.95	1.05	1.05	1.01	1.08
CCCNCCOc1c(Cl)cc(Cl)cc1Cl	0.946	0.972	0.979	0.985	0.898	0.979	1	0.918	0.973	0.98	0.927	0.944	0.953	0.924	0.918	0.953	0.966	0.999	0.972	0.997
C#CCOC(=O)[C@@H](C)Oc1ccc(Oc2ncc(Cl)cc2F)cc1	0.914	0.998	0.985	1.02	1.05	0.975	0.942	1.04	0.99	0.964	0.978	1.01	0.987	0.982	0.903	0.962	0.997	0.982	1	0.979
COC(=O)c1ccccc1S(=O)(=O)NC(=O)n1nc(OCC(C)O)n(C)c1=O (stereo not given)	0.933	1	0.962	0.992	0.982	0.994	1.03	0.956	0.951	1.02	0.991	0.99	0.991	1.08	1.02	1.01	1.03	0.943	1.03	0.996
C=C1C[C@]23C[C@@]1(O)CC[C@H]2[C@@]12C=C[C@H](O)[C@@](C)(C(=O)O1)[C@H]2[C@@H]3C(=O)O	1.24	0.966	0.999	0.921	1.01	1.02	0.947	0.915	0.931	0.95	0.975	0.982	1.01	1.14	0.967	0.921	0.94	0.779	0.778	0.995
CCCOC(=O)NCCCN(C)C	0.994	1.01	1.03	1	0.98	1.02	1	1.02	0.987	0.975	0.979	1.02	0.979	0.952	0.984	0.951	1.04	1.01	0.989	0.977
CCNc1nc(Cl)nc(N(CC)CC)n1	1.06	0.995	1.01	0.986	1.01	0.977	0.951	1.02	1.02	1.03	1.02	1.02	0.971	1.04	1.11	0.925	0.997	1.04	1.07	1
CCOC(=O)[C@@H](C)Oc1ccc(Oc2nc3ccc(Cl)cc3o2)cc1	0.975	0.971	0.966	0.983	1.03	1.01	0.929	1	1.03	1.02	1.01	1.03	1	0.876	1.02	0.991	1.03	1.09	0.999	0.971
CCCCOCCOCCOCc1cc2c(cc1CCC)OCO2	0.968	0.968	0.983	1.01	1.01	0.96	0.948	1.03	1.03	0.98	1.06	1.03	1	0.84	0.992	1.03	1.01	1.07	0.529 (active)	0.924
Cc1nn(C)c(Oc2ccccc2)c1/C=N/OCc1ccc(C(=O)OC(C)(C)C)cc1	1.04	1.01	1.03	0.974	0.961	0.982	0.969	0.944	1.02	0.963	0.996	0.984	0.991	0.907	0.973	0.901	1.01	1.01	1.03	0.925
COC(=O)Cc1cccc2ccccc12	1.01	1.01	0.989	0.965	1.07	0.995	1	1.02	1.01	0.96	0.997	0.969	0.968	1.07	0.996	0.924	0.974	1.08	0.986	0.995
C/C=C/C=C/CCCCCCCO	0.879	1.03	0.982	1.02	1.07	0.969	1	1.01	0.984	1.02	0.995	1.01	0.983	1.03	1.08	0.96	0.984	1.03	0.967	0.982
CC(C)(SC(=O)N1CCCCC1)c1ccccc1	0.978	0.973	0.982	1.01	0.945	0.927	0.965	1.01	0.99	1	0.998	1.01	1.01	1.02	1.07	1.01	1.02	1	0.778 (active)	0.965
CC(Oc1ccc(Cl)cc1Cl)C(=O)NC(C)(C#N)C(C)C (stereo not given)	1.27	0.944	1	0.999	0.99	0.964	0.92	1.02	0.935	0.977	1.02	0.989	1.01	1.13	0.972	0.803	0.997	0.838	0.65 (active)	0.981
CCOC(=O)/C(Cl)=C/c1cc(N2C(=O)C3=C(CCCC3)C2=O)ccc1Cl	0.947	0.97	0.934	0.99	0.834	0.924	0.937	0.912	1.03	1.03	0.97	1	1.02	0.951	0.954	1.1	0.473	1.1	0.971	0.948
